Tau ThT inhib – tau fibrillization inhibition (ThT binding); AID 1460; Potency, µM (titrated, usually from 57.4 µM), for the others: at the highest dose activity, negative = inhibition, actives largely listed as inhibitors; 270,000 tested, 2.1% active; recombinant tau K18 P301L, heparin-induced fibrillization, ThT fluorescence; P10636; further: potency means the concentration at half of the fitted maximal effect; nearly all actives have a fitted effect of over 55% in size
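Heparin-induced (20 uM) aggregation of recombinant human K18 P301L tau, 15 uM unlabeled with 0.24 uM labeled, pH 7 acetate buffer, 6 hr at 37 C with compound. Fibrils quantified by 30 uM ThT fluorescence after 1 hr ambient incubation.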
KDM4E inh – JMJD2E (human) inhibition; B2RXH2; Potency, µM (titrated, usually from 57.1 µM), for inactives: at the highest dose activity change, negative = inhibition, usual class: inhibitors; AID 2147; JMJD2E catalytic domain, FDH-coupled NADH fluorescence (FDH is formaldehyde dehydrogenase); 230,000 tested, 1.6% active; active means well fitted inhibition curve with a large enough effect, not every such curve was filed as active; inconclusive means small, poorly fitted or top-dose-only effect, or another doubt; inactive means no such curve, though single readings can be large or run the other way;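 further: potency means the concentration at half of the fitted maximal effect; 0% = wells with enzyme and -100% = buffer wells without enzyme; nearly all actives have a fitted effect of over 50% in size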
Target sequence (B2RXH2 1-337 limits assumed): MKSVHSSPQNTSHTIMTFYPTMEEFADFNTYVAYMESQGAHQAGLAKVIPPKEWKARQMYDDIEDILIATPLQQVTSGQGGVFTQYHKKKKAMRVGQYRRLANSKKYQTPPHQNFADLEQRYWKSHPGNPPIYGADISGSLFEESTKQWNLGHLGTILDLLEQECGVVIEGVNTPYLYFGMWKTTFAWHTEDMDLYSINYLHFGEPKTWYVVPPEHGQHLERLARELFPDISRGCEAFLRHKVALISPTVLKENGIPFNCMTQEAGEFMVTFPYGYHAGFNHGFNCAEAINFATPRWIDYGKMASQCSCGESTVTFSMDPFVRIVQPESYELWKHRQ
NPSR antag – neuropeptide S receptor (human) antagonism, cAMP; Q6W5P4; CHO-NPSR cells, cAMP TR-FRET, antagonist mode; Potency, µM (doses to about 38.3 µM), without a hit: at the top dose activity change, negative = inhibition, actives largely listed as inhibitors; 220,000 tested, 1% active; further: potency means the concentration at half of the fitted maximal effect; nearly all actives have a fitted effect of over 50% in size
Target sequence (Q6W5P4 whole entry, looked up): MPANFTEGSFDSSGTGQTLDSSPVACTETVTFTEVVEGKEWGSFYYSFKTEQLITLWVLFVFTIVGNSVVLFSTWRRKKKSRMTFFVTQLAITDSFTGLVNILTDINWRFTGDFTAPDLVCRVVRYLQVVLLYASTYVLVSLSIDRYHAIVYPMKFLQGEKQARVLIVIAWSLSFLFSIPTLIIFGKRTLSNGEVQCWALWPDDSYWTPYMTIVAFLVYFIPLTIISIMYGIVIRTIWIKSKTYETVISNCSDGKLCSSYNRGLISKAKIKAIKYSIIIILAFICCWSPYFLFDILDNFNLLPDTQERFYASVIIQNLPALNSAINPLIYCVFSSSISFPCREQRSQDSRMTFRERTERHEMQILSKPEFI
Tau FP inhib – tau fibrillization inhibition (FP) | P10636 | K18 P301L tau heparin fibrillization, Alexa594 FP, 6 h | Potency, µM (doses to about 57.7 µM), for inactives: at the top dose activity, negative = inhibition, most hits filed as inhibitors | 280,000 tested, 0.39% active; further: potency means the concentration at half of the fitted maximal effect; nearly all actives have a fitted effect of over 55% in size
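Human tau K18 […] P301L fragment, 15 uM unlabeled plus 0.24 uM Alexa 594-labeled tau (final), with compound and 20 uM heparin in 100 mM sodium acetate pH 7; 6 hr at 37 C, then Alexa 594 FP read.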
Tau fluor cs – counter-screen for tau fibril formation inhibitors. tau K18 P301L Alexa594 fluorescence, heparin fibrillization. Potency, µM (series often up to 57.7 µM), for inactives: at the highest dose activity change, negative = decrease. 280,000 tested, 0.93% active; further: potency means the concentration at half of the fitted maximal effect; nearly all actives have a fitted effect of over 55% in size
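Human tau K18 P301L (15 uM unlabeled, 0.24 uM Alexa 594-labeled) in 100 mM sodium acetate pH 7 with 20 uM heparin, 6 hr at 37 C. ThT 30 uM added, 1 hr ambient; Alexa 594 FP and total fluorescence read at 555/632 nm.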
PNC inhibitor – perinucleolar compartment assembly inhibition; PC3M PTB-GFP, PNC prevalence imaging, 16 h; stronger effect = lower value; activity change (PNC), negative = inhibition, % at 10 µM; 140,000 tested, 3.1% active; AID 2417;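 active means readout at or below -70, meaning at least 70% loss of cells showing the perinucleolar compartment, a nuclear body marking cancer cells; inconclusive means readout between -30 and a set limit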;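 further: plate controls were DMSO wells for no effect and camptothecin positive control wells for full effect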
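PC3M cells stably expressing PTB-GFP, 750–1000 cells/well, treated 16 h at 37 °C with compound (23 nl of library stock), in duplicate. After paraformaldehyde fixation and Hoechst stain, imaged at 20x; PNC prevalence scored by image analysis.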
* marks the source's active call; other numbers are inactive results; ? = inconclusive; · = no result shown; [ ] = dose if it differs, or a comment. Compounds with a hit are over-represented: about 5.1% of the library has one in this group of screens. Unless noted, the call rests on the fitted dose curve; in most records, active means well fitted curve in the direction sought with a large enough effect; inconclusive means small, poorly fitted or top-dose-only effect, or another doubt; inactive means no such curve, though single readings can be large; an effect the other way counts as inactive or inconclusive. Unless noted, on the % scale 0 is the no-effect control and ±100 the full control effect.

SMILES	Tau ThT inhib	KDM4E inh	NPSR antag	Tau FP inhib	Tau fluor cs	PNC inhibitor
COc1ccc(N=C(NN)c2ccc3ccccc3n2)cc1	16µM*	?	-7%	-5%	-10%	-14
Cc1ccc2[nH]c(=O)c(CN(CCCO)S(=O)(=O)c3c(C)ccc4nsnc34)cc2c1	-6%	8%	-18%[46.1 µM]	2%	-2%	-80*
CCCCOc1ccc(-n2nc(C)cc2C)nn1	-3%	13%	1%[46.1 µM]	-1%	-8%	?
Cn1nc([N+](=O)[O-])c(C(C#N)c2ccccn2)c(Cl)c1=O (stereo unspecified)	8.9µM*	-7%	-51%	?	13µM*[quencher]	·
O=C(Nc1ccc(Cl)c(Cl)c1)Nc1ccccc1NS(=O)(=O)c1cccs1	?	0%	-32%	14µM*	7.1µM*[quencher]	26
CCOc1ccc(CNc2ccc(CNc3ncn[nH]3)cc2)cc1	?	-3%	6%	9%	-29%	·
COc1ccc(S(=O)(=O)NCCc2nnc3ccc(SCC(=O)Nc4cc(C)cc(C)c4)nn23)cc1	-10%	·	·	13%	-19%	·
O=C(N/N=C/c1c(Cl)cccc1Cl)c1ccc(F)cc1	-21%	6%	-9%[46.1 µM]	-3%	-7%	3
Cc1cccc(CS(=O)(=O)Cc2ccc(C(=O)NCc3ccc(F)cc3)o2)c1	-8%	·	·	0%	-13%	·
CN1C(=O)CC(C(=O)O)SC1=Nc1cc(Cl)c(O)c(Cl)c1 (stereo unspecified)	-8%	-7%	-3%[46.1 µM]	-4%	-11%	-5
COc1ccc(-c2cc(-c3ccc(OC)cc3)c(C#N)c(SC)n2)cc1	-8%	?	13µM*	?	-14%	-100*
CCc1nnc(NC(=O)CSc2nc(-c3ccccc3)cc(-c3ccc(OC)cc3)c2C#N)s1	6%	12%	7.9µM*	2%	-13%	33
O=C(NN=C1CCN(Cc2ccccc2)CC1)c1ccccc1O	?	?	5%	-3%	-21%	·
COC(=O)c1ccc(COc2ccc(/C=N/Nc3cccc(C(=O)O)c3)cc2)cc1	16µM*	-29%	3%	-3%	?	·
CN(C)c1ccc2c(c1)OC(N)=C(C#N)C2c1cccc(F)c1 (stereo unspecified)	?	-8%	?	14%	?	-85*
Cc1nnc(N/N=C/c2ccc(O)c([N+](=O)[O-])c2)[nH]c1=O	?	?	-17%	11%	-2%	?
CC(C)c1ccccc1NC(=O)CN1C(=O)c2cccc3cccc1c23	5%	·	·	-2%	-1%	·
CCC1CN(C(=O)N2CCC(C(=O)NCc3ccc(N(C)C)cc3)CC2)c2ccccc2O1 (stereo unspecified)	-16%	·	·	9%	-18%	·
CCc1ccc2c(c1)[C@H]1OCC[C@H]1[C@@H](c1cccs1)N2	-16%	-5%	-35%	11%	-22%	-109*
CCN(CC)S(=O)(=O)c1ccc(N2CCOCC2)c(NC(=O)c2cc(-c3ccccn3)nc3ccccc23)c1	4%	13µM*	-5%	1%	-29%	·
COC(=O)c1cn(Cc2cccc(C)c2)nn1	2%	0%	11%	-8%	2%	-9
COc1ccc(OC)c(NC(=O)c2cc3c(Cl)nc4ccccc4c3s2)c1	-6%	4%	-10%	9%	-19%	50
COc1ccccc1Nc1nc(NCc2ccco2)c2ccccc2n1	?	?	?	?	22µM*[quencher]	·
COc1ccc(OC)c(S(=O)(=O)N2CCC(C(=O)NCCc3ccccc3)CC2)c1	-1%	-6%	-9%[46.1 µM]	-9%	-7%	-23
CCOC(=O)c1c(CSc2ccccc2)n(C)c2cc(Br)c(O)c(CN(C)C)c12	-17%	-9%	32%[7.67 µM]	-2%	-23%	·
SMILES	Tau ThT inhib	KDM4E inh	NPSR antag	Tau FP inhib	Tau fluor cs	PNC inhibitor
O=C(CNC(=O)c1cccc(F)c1)N/N=C/c1cc(Br)ccc1OC(=O)/C=C/c1ccco1	-15%	-7%	-28%	-6%	-30%	-81*
O=C(N/N=C/c1cccc([N+](=O)[O-])c1)c1cccs1	?	-1%	26%[46.1 µM]	3%	-21%	3
CN=c1scc(-c2cccs2)n1/N=C/c1ccc(O)c(O)c1O	13µM*	14µM*	-51%	?	20µM*[quencher]	?
CC(=O)C1CCN(Cc2ccccc2)CC1	-2%	2%	-3%[46.1 µM]	-3%	-4%	25
C/C(=N\NC(=O)C12CCC(C)(C(=O)O1)C2(C)C)c1ccccc1O (stereo unspecified)	0%	8.9µM*	9%	3%	1%	·
Cc1ccc(NC(=O)c2c(NC(=O)C(F)(F)F)sc3c2CCCCC3)cc1	14µM*	·	·	10%	?	·
CC(=O)Nc1cccc(OCC(=O)NS(=O)(=O)c2ccc(C)cc2)c1	-4%	4%	-5%[46.1 µM]	12%	4%	17
COc1ccc(N2Nc3n[nH]c(N)c3N2)cc1	8.9µM*	?	-13%[46.1 µM]	12%	?	-19
O=C(C1CCC(Cn2c(=O)c3sccc3n(Cc3ccccc3)c2=O)CC1)N1CCOCC1 (stereo unspecified)	1%	·	·	6%	-6%	·
O=S(=O)(Nc1cccnc1)c1cccc(C(F)(F)F)c1	-1%	-1%	-2%[46.1 µM]	3%	1%	-92*
CC(C)(C)C(=O)CSc1nc2ncc(Br)cc2[nH]1	-2%	-4%	-12%[46.1 µM]	-8%	-11%	-98*
CCOC(=O)N1CCN(C(=O)Nc2sc3nc4n(c(=O)c3c2C)CCC(C)CC4)CC1 (stereo unspecified)	?	-1%	-31%[46.1 µM]	11%	-21%	-18
Cc1cc(C=O)c(C)n1-c1ccc(Oc2ccc([N+](=O)[O-])cn2)cc1	?	6%	-15%	3%	-11%	-118*
Cc1ccc(C(=O)N2CCC(N3CCN(Cc4ccc(F)cc4)C(=O)C3=O)CC2)cc1	-12%	·	·	4%	-11%	·
O=S1(=O)C=C(Sc2nc3cc(Cl)ccc3o2)c2ccccc21	?	?	?	25µM*	7.1µM*[quencher]	?
CCC1=NN2C(=N)/C(=C\c3ccc(SCc4ccco4)o3)C(=O)N=C2S1	10µM*	-9%	-9%[46.1 µM]	6%	-29%	-23
NC(=O)N/N=C\c1cc(Br)ccc1O	-6%	?	35%	6%	-3%	7
Nc1nc(-c2ccc([N+](=O)[O-])cc2)c(C(=O)Nc2ccc(Cl)cc2)s1	-11%	-8%	-6%[7.67 µM]	-10%	-15%	·
CCn1c(C)cc(C=C2C(=O)c3ccccc3C2=O)c1C	14µM*	?	-33%	7%	-25%	·
O=C(NC(=S)Nc1ccccn1)c1ccccc1	·	4%	?	-13%	-29%	·
COc1ccc(-c2cc(-c3cc(F)ccc3O)[nH]n2)cc1OC	?	-17%	?	?	25µM*[quencher]	15
